Bioassay records deposited in PubChem by several laboratories.
Sampled rows, rich in hits. Any-hit rate of the full collection: about 4.3%.
Wnt act: Wnt/beta-catenin pathway activators, primary screen, cell-based, plate reader, single point; AID 743398, 2014; Wnt/beta-catenin reporter cell assay, activator; actives 1.2% (n = 300,000); activation, % at 9.35 µM; in the data active means activation above about 30%, passing the limit was not always enough; inconclusive means no clear call, values can overlap the other calls;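 further: 0% = neutral control wells and 100% = positive control wells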
MITF act: activators of MITF-driven TRPM1 promoter reporter, primary screen, cell-based, SK-MEL-5, luciferase, single point | SK-MEL-5 TRPM1-promoter luciferase, 24 h; % of positive control, neutral wells = 0 | activation, % at 12.5 µM | actives 0.75% (n = 300,000) | AID 588334, 2011;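 active means mean activation of at least 80% with every replicate also reaching 80%; inconclusive means mean reaches 80% but some replicate falls short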;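 further: 0% = neutral control wells and 100% = parthenolide positive control wells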
HSF1 inhib: HSF1 inhibitors in luciferase reporter cells, primary screen, cell-based, NIH3T3, luminescence; activity change, negative = inhibition, % at 7.5 µM (by protocol); AID 2098, 2009; actives 0.77% (n = 300,000); NIH3T3-HGL HSE-luciferase, MG132-induced, luminescence 8 h; active compounds read low;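 active means more than half of replicate wells show activity change below -50%, luminescence cut by over half; inconclusive means some wells, but at most half, below -50%; inactive means no replicate well below -50%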;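 further: luciferase reports HSF-1 transcriptional activity via heat shock element; 0% = median of DMSO wells and -100% = zero luminescence signal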
SMARCA2 act: SMARCA2 (BRM) function activators, primary screen, cell-based, luminescence, high throughput | activation, % at 9.1 µM | MG213 cells, MMTV-luciferase reporter, dexamethasone, overnight | actives 1% (n = 370,000); in the data active means activation above about 7.8%;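 further: 0% = vehicle wells and 100% = reference activator wells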
HSF-1 act: HSF-1 activators, primary screen, NIH3T3-HGL cells, MG132 stress, luminescence, single point; NIH3T3-HGL HSF-1 luciferase reporter, 8 h; 100% = twice DMSO control signal; activation, % at 9 µM; actives 1.7% (n = 300,000); AID 504408, 2011;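 active means mean replicate activation of at least 50% with a set share of replicates each reaching 50%; inconclusive means only one of those two conditions met; inactive means mean below 50% and too few replicates reaching it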;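 further: 0% = median of the neutral control wells and 100% = twice that signal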
esBAF inh: Bmi1 luciferase reporter increase in mESCs, primary screen, esBAF inhibitor project, mouse ES cells, Bmi1 luciferase knock-in, single point; 24 h; 100% = twice the neutral-well signal; reporter increase, % at 12.5 µM; actives 2% (n = 350,000); AID 602393, 2012; in the data active means activation above about 40%; inconclusive means no clear call, values can overlap the other calls;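 further: 0% = median of the plate's neutral control wells and 100% = double that signal; a rise in the Bmi1 reporter signal indicates esBAF inhibition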
* hit, by the source's call; ? = inconclusive; . = no result given.

SMILES	Wnt act	MITF act	HSF1 inhib	SMARCA2 act	HSF-1 act	esBAF inh
CCCCN1C(=O)c2cccc3cc(O)cc(c23)C1=O	61.1*	.	7.1	-1.1	21.4	.
Cn1c(=NN=Cc2ccccc2OCCO)sc2ccccc21	43.3*	.	.	4.5	.	56.5*
COc1ccc(N=C2NC(=O)/C(=C\C=C\c3ccco3)S2)cc1	-2.3	10.6	73.3	1.7	124.2*	-6.4
O=S(=O)(/N=C(/Nc1nc2ccccc2s1)c1ccccc1)c1ccc(F)cc1	24.8	47.8	.	5.2	.	50.2*
O=[N+]([O-])c1ccccc1C=NNc1ccccc1	35.4*	26.9	.	7.2	.	91.5*
CNC[C@@H]1Oc2ccc(NS(=O)(=O)c3ccccc3)cc2CC(=O)N([C@@H](C)CO)C[C@H]1C	.	.	.	.	.	3.9
Cc1cccc(NCc2nc3ccccc3n2Cc2ccccc2)c1	21.5	.	5.5	0.0	21.1	19.9
CCCCc1nc2cc(C(=O)N3CCCCC3C(=O)OC)ccc2o1 (stereo not given)	14.4	63.1	14.1	2.5	14.5	64.4*
Cc1ccc(C)c(C(=O)O/N=C(\N)c2ccc(Br)cc2)c1	26.5	.	16.3	4.9	16.6	43.3*
CCCCN(CC)C(=O)c1cc2cc3ccc(OC)cc3nc2o1	58.3*	73.2	5.4	1.5	3.8	88.2*
COC(=O)C1=CN(Cc2ccc(OC)c(OC)c2)C=C(C(=O)OC)C1c1cccc(OC)c1OC	3.5	9.2	8.5	0.0	6.3	18.9
CCCCSc1nnc(-c2ccc(C)cc2)n1C	53.5*	33.8	17.0	1.4	17.6	20.4
O=C(O)C[C@@H]1CC[C@H](NC(=O)Nc2ccccc2)[C@@H](CO)O1	.	.	.	.	.	0.2
COc1cc(NC(=O)C2=C(N3CCOCC3)/C(=C\c3ccc(Br)cc3)CC2)cc(OC)c1OC	.	5.4	72.1	2.5	96.8*	-0.8
C[C@@H](NC(=O)C[C@@H]1CC[C@@H]2[C@H](COC[C@H](O)CN2Cc2ccc(C(F)(F)F)cc2)O1)c1ccccc1	.	.	.	.	.	-0.5
S=C(NCc1ccccn1)Nc1cccc(Cl)c1	.	-4.6	27.9	-0.3	59.8*	7.3
O=C(N/N=C/c1c(Cl)cccc1Cl)c1ccc(F)cc1	1.1	14.9	6.8	1.4	26.3	29.4
COc1ccc(NC(=O)c2cc3ccccc3cc2OC)cc1OC	-0.9	20.8	12.0	1.0	31.0	.
CNc1cccc(-c2ccc(C(C)=O)s2)n1	-1.5	.	.	3.2	.	52.7*
Cc1noc(C)c1S(=O)(=O)Nc1cccc2c1O[C@H](CN(C)Cc1ccc(Oc3ccccc3)cc1)[C@H](C)CN([C@H](C)CO)C2=O	.	.	.	.	.	5.7
O=C(C[C@H]1C[C@H]2c3cc(NC(=O)c4cccnc4)ccc3O[C@H]2[C@@H](CO)O1)NCc1cccnc1	.	.	.	.	.	0.9
CCOc1ccc(OCc2cccc(C(=O)O)c2)cc1	-12.6	-93.2	-93.3*	-0.2	-93.8	-82.7
O=C(NC1CCCCC1)c1cc(-c2ccccc2O)on1	22.0	123.6*	10.9	0.5	27.4	83.4*
CN(C)CCCNC(=O)C[C@@H]1CC[C@@H](NS(=O)(=O)c2ccccc2)[C@H](CO)O1	.	.	.	.	.	-1.0
c1ccc2cc(-c3csnn3)ccc2c1	0.6	.	9.5	5.0	8.3	21.0
SMILES	Wnt act	MITF act	HSF1 inhib	SMARCA2 act	HSF-1 act	esBAF inh
CCOc1ccc(C(=O)NCc2ccncc2)cc1OCC	.	-0.5	-61.3*	-0.6	-63.8	-2.4
CC(=O)N1CSCC1C(=O)NNS(=O)(=O)c1cccc(C(F)(F)F)c1 (stereo not given)	-0.5	-3.2	19.3	-2.0	74.8*	2.0
COc1ccc(CN(C)C[C@H]2Oc3ccc(NC(=O)Nc4ccc5c(c4)OCO5)cc3C(=O)N([C@H](C)CO)C[C@@H]2C)cc1	.	.	.	.	.	4.8
C/C(=C\C(=O)c1ccc(C)o1)Nc1ccc2c(c1)OCO2	.	79.1	11.5	1.4	2.0	65.6*
Cc1noc(C)c1NC(=O)Nc1ccc2c(c1)C(=O)N([C@@H](C)CO)C[C@H](C)[C@@H](CN(C)Cc1ccc3c(c1)OCO3)O2	.	.	.	.	.	-1.8
OC(c1ccccc1)c1nc(-c2cc3ccccc3o2)cs1 (stereo not given)	-0.9	.	.	4.2	.	47.4*
COC(=O)C[C@H]1CC[C@H]2[C@@H](COC[C@@H](O)CN2CCC(F)(F)F)O1	.	.	.	.	.	-3.0
COCCNC(=O)C[C@@H]1CC[C@@H]2[C@H](COC[C@@H](O)CN2C(=O)c2cc(Cl)cc(Cl)c2)O1	.	.	.	.	.	-5.0
Cc1ccc(/C=N/N=C/c2ccc(C)s2)s1	.	29.5	36.1	4.3	77.5*	36.7
CCOc1ccc(NC(=O)Nc2cccc(C)n2)cc1	2.6	72.9	2.9	3.2	22.9	56.8*
Cc1ccc(-c2nnc(-c3ccccc3Br)o2)cc1	26.8	.	30.1	3.8	?	-11.0
Cc1cc(Nc2cccc(Cl)c2)nc(-c2ccccc2O)n1	-1.7	-12.9	-70.5*	-2.8	-77.4	-10.3
O=C(CCCO)c1ccc2c(c1)OCCO2	.	1.1	-60.0*	-2.1	-68.9	3.3
NC(=O)C1CCN(c2nc(-c3ccccc3F)cs2)CC1	?	87.9*	.	6.8	.	38.1
Cc1cc(O)c(C(=O)Nc2cccc(Cl)c2)c(=O)n1C	6.4	51.2	32.9	4.0	?	58.8*
CCCCCOC(=O)c1ccc(OC(=O)c2cncc(Br)c2)cc1	.	?	13.6	1.5	-5.7	104.5*
CN(C)c1ccnc(Oc2ccc(C(C)(C)C)cc2)c1C#N	.	47.5	16.5	0.6	32.5	52.3*
O=C(OCC(=O)N1CCCCCC1)c1cccs1	.	37.0	7.6	2.1	38.0	45.5*
CC(=O)N1c2ccc(C)cc2C(c2ccccc2)CC1C (stereo not given)	4.8	.	33.8	-3.3	57.7*	-7.0
Cc1cccc(CSc2nc(N)c(C#N)c(-c3cccs3)c2C#N)c1	.	.	1.6	-5.3	-6.1	-2.1
O=C(CSc1nnc(-c2ccccc2O)o1)N1CCCCC1	3.2	38.5	7.9	7.7	-2.2	12.1
C[C@@H]1CN([C@@H](C)CO)C(=O)c2cc(NC(=O)NC3CCCCC3)ccc2O[C@@H](C)CCCCO[C@H]1CN(C)C(=O)C1CCCCC1	.	.	.	.	.	5.5
COc1cccc(N=Nc2c(C)[nH]n(-c3ccccc3)c2=O)c1	-0.5	.	15.2	2.8	7.5	35.0
CCCC#Cc1ccc2c(c1)O[C@H](CN(C)C(=O)NC(C)C)[C@H](C)CN([C@@H](C)CO)S2(=O)=O	.	.	.	.	.	0.9
N#CCCCc1cc2cc(F)ccc2cn1	4.6	19.6	.	1.1	.	7.0
COc1ccc(S(=O)(=O)Nc2ccc3c(c2)C(=O)N([C@H](C)CO)C[C@H](C)[C@H](CN(C)CC2CC2)OCCCC[C@@H](C)O3)cc1	.	.	.	.	.	-0.5
Cc1cc(/C=C2\SC(=S)N(Cc3ccco3)C2=O)c(C)n1-c1cccnc1	.	.	3.6	5.4	8.5	43.4*
O=C(Nc1nccs1)c1ccc(Cl)c(S(=O)(=O)N2CCCCC2)c1	.	3.3	3.5	0.1	-5.6	41.8*
